The campaign covered roughly 400,000 compounds. About 3,700 (0.93%) were called active. Inconclusive results (about 3%) are left out. The call rests on the fitted dose curve; in most records, active means well fitted inhibition curve with a large enough effect; inconclusive means small, poorly fitted or top-dose-only effect, or another doubt; inactive means no such curve, though single readings can be large or run the other way. This excerpt belongs to a sample that is enriched for actives.
Target: Vitamin D3 receptor (Homo sapiens) (UniProt P11473)
Sequence (P11473 whole entry, looked up): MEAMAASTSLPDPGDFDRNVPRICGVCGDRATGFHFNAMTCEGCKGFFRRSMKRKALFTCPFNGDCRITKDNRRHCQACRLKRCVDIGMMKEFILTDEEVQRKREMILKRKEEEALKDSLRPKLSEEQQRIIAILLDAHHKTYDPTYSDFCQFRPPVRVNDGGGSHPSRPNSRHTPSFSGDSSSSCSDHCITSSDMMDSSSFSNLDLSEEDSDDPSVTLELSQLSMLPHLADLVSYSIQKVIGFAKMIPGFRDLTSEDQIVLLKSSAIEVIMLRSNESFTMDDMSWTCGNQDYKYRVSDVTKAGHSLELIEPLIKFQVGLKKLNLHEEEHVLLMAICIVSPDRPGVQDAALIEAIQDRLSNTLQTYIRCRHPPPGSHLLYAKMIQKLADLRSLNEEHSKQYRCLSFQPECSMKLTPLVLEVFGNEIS
Assay: Inhibitors of the vitamin D receptor (VDR): qHTS
Conditions: VDR-SRC2-3 peptide fluorescence polarization, 2 h; max response, negative = inhibition: stronger effect = lower value
How it was run: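 Fluorescence polarization assay measuring small-molecule disruption of VDR binding to the coregulator peptide SRC2-3. Compounds were pin-transferred (23 nl) into the reagent mix and incubated 2 h at room temperature before reading.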
On the % scale 0 is the no-effect control and ±100 the full control effect; potency means the concentration at half of the fitted maximal effect.

Max response, negative = inhibition, inactive:
CCc1c(C)sc(NC(=O)C2c3ccccc3Oc3ccccc32)c1C(=O)OC(C)C -13.1%
CCC(CO)Oc1cc(NC(=O)c2ccc(Cl)cc2)c2ncn(C(C)C)c2c1 (stereo not drawn) -27.1%
CC(C)Oc1ccc(NC(=O)c2cc3ccccc3o2)cc1 10.8%
CCOC(=O)c1c(C)[nH]c(CCC(=O)NCCCN2CCN(c3cc(C)ccc3C)CC2)c1C 1.52%
O=C(Cn1c(=O)n(-c2ccc(F)cc2)c(=O)c2sc3ccccc3c21)NC1CCCC1 8.11%
OCCN1CCN(CC/C=C2\c3ccccc3Sc3ccc(C(F)(F)F)cc32)CC1 -15.9%
Cc1cccc(N2C(=O)c3ccc(C(=O)Nc4cccc(C(=O)O)c4)cc3C2=O)c1 13.1%
Cc1sc2ncn(CC(=O)N3CCN(c4ccc(F)cc4)CC3)c(=O)c2c1S(=O)(=O)N1CCN(c2ncccn2)CC1 -10.1%
CCOC(=O)N1CCc2c(sc(NCc3cccc(F)c3)c2C(=O)Nc2ccccc2OCC)C1 -13.2%
Cc1ccc(C2CCN(C(=O)c3cnn(-c4ccccc4Cl)c3C3CCN(C(=O)OC(C)(C)C)CC3)C2)cc1 (stereo not drawn) 14.7%
C=CCOC(=O)C(=C)C 10.1%
CC(=O)c1ccccc1NC(=O)C1CC(=O)N(c2ccc3c(c2)OCCO3)C1 (stereo not drawn) 0.279%
C/C(Nc1ccc2oc(=O)ccc2c1)=C1/C(=O)CC2[C@@H]1C2(C)C (stereo partly drawn) -29.7%
CC1=Nc2cc(C(=O)N3CCC(C)CC3)ccc2Sc2ccc(Cl)cc21 -2.31%
CCN(CC)c1nc(C#N)nc(OC)n1 -23.3%
O=S(=O)(Nc1cccc2cccnc12)c1cccc2cccnc12 -4.84%
CC(Sc1nc(-c2ccccc2)cc(C(F)(F)F)n1)C(=O)Nc1ccc2c(c1)OCO2 (stereo not drawn) -18.9%
O=C(Nc1ccccc1-c1nnn(CC(=O)N2CCN(c3ccccc3)CC2)n1)c1cccs1 -0.102%
Cc1cccc(N2CCN(C(=O)CCn3c(=O)c4cccn4c4cccnc43)CC2C)c1 (stereo not drawn) -1.09%
CCOc1cc(/C=C(\C#N)C(=O)Nc2ccccc2C)ccc1OCc1cc(=O)n2nc(CC)sc2n1 -13.9%
Cc1ccn2c(Nc3ccc4c(c3)OCCO4)c(-c3ccc(C)s3)nc2c1 -0.614%
FCOC(C(F)(F)F)C(F)(F)F 1.95%
CCOC(=O)c1c(NC(=O)CSc2nnc(CNc3ccc(C)cc3C)o2)sc(C)c1C -11.8%
COc1cccc(NC(=O)CSC2=Nc3ccccc3C3=NC(CC(=O)NC4CCCCC4)C(=O)N23)c1 (stereo not drawn) 1.75%
NCCCNCCCCN(CCCN)/[N+]([O-])=N/O 8.85%
O=C1NC(c2ccc(-c3ccccc3[N+](=O)[O-])o2)C(C(=O)c2ccc(Cl)cc2)C(O)(C(F)(F)F)N1 (stereo not drawn) -20.1%
COc1ccc(Cc2nc3ccc(C(=O)NCc4ccc(OC)cc4OC)cc3o2)cc1 0.0782%
Cc1cccc(N2CCN(c3ccc(C(=O)O)cc3NC(=O)c3ccccc3F)CC2C)c1 (stereo not drawn) 1.51%
OC[C@@H]1O[C@H](n2cnc3c(SCc4ccccc4)ncnc32)[C@H](O)[C@H]1O -14.3%
H-EHIPA-OH 2.51%
COc1ccccc1-c1nnc(SCC(N)=O)o1 10.5%
O=C1N=C(N2CCc3ccccc3C2)S/C1=C\c1ccc(O)cc1 17.3%
COc1ccc(S(=O)(=O)Nc2cccc3cccnc23)c(N)c1 -18.8%
O=C(O)CSc1ccc(S(=O)(=O)N2CCCC2)cn1 10.8%
O=C(CN1CCOCC1)Nc1cccc([N+](=O)[O-])c1 -1.57%
CC(C)(C)SCCNC(=O)c1cccc([N+](=O)[O-])c1 -16.4%
O=C(O)c1ccccc1NC(=O)c1ccccc1-c1ccccc1C(=O)O -22.4%
O=C(Nc1c(C(=O)N2CCN(c3ccc(F)cc3)CC2)oc2ccccc12)c1ccco1 -2.38%
COc1ccc(Cl)cc1NC(=O)CSc1nc(-c2cccs2)cc(C(F)(F)F)n1 -17%
Cc1ccc(OCC(=O)Nc2ccc(Cl)c(-c3nc4ccccc4[nH]3)c2)cc1C 2.81%
CN(C)c1cccc(C(=O)Nc2nc3ccc(S(=O)(=O)NC(C)(C)C)cc3s2)c1 8.63%
O=C(Nc1ccccc1-c1ccccc1)c1ccccc1[N+](=O)[O-] -7.79%
Cc1ccc(-c2cnc(NCc3ccc(C(C)C)cc3)n2C)cc1 -12.2%
O=C(Nc1cccc(-c2nc3ccccc3o2)c1)c1cccc(Br)c1 4.46%
CCCC(=O)Nc1ccc(NC(=O)c2sc3ccccc3c2Cl)cc1 1.71%
O=C(Nc1cccc([N+](=O)[O-])c1)N1CCc2ccccc2C1 5.4%
COC(=O)c1cccc(N2C(=O)C3C4C=CC(CC4)C3C2=O)c1 (stereo not drawn) 12.5%
COc1ccc2[nH]c3c(c2c1)CCN(C(=O)CCC1CCCC1)C3c1ccc(F)cc1 (stereo not drawn) 12.3%
CN(C)c1ccc(/C=N/NC(=O)C(O)c2ccc(Br)cc2)cc1 (stereo not drawn) 5.61%
CCCN1CCN(CCCNC(=O)c2cnn(-c3ccc(C)cc3)c2-n2cccc2)CC1 13.2%
Cc1cccn2c(=O)c(C(=O)NC(C)c3ccccc3)cnc12 (stereo not drawn) -16%
COc1cc(OC)c(C(=O)Nc2ccc(N(C)C)cc2)cc1OC -2.21%
COc1ccc(CCN2C(=O)C(C)=C(C)C2=O)cc1OC -14.3%
CCOc1ccccc1NC(=O)C1=C(C)Nc2ncnn2C1c1ccc(NC(C)=O)cc1 (stereo not drawn) 6.42%
CCOc1ccc(N(Cc2ccccc2)C(=O)c2nc(SCC)ncc2Cl)cc1 3.07%
O=C(O)c1ccccc1/C=N/Nc1ccc(S(=O)(=O)Nc2ccc(Cl)cc2)cc1[N+](=O)[O-] -16.1%
CC(C)Cn1c(=O)c2ccccc2n2c(-c3cccc(Cl)c3)nnc12 21.6%
CCN(CC)c1ccc(NC(=O)Cn2nc3c(cc2=O)CCCC3)c(C)c1 2.95%
O=C(NNC(=O)c1ccc2ccccc2c1)c1ccc(Cl)cc1 18.2%
COc1ccc(NC(=O)c2sc3nc[nH]c(=O)c3c2C)cc1 6.76%
Cc1ccc(S(=O)(=O)N2CCN(C(=O)N3CCOCC3)CC2)c(C)c1 -13.6%
Cn1cccc1/C=C1\SC(=S)N(NC(=O)c2ccc(Cl)cc2)C1=O -22.2%
CCOC(=O)c1ccc(NC(=O)C2CC(=O)N(c3ccc4c(c3)OCCO4)C2)cc1 (stereo not drawn) -6.01%
CCc1cc2c(cc3c(=O)n(CC(=O)NCc4cccc(Cl)c4)nc(CC)n32)s1 -17.2%
CCOC(=O)c1c(S(=O)(=O)N2CCCC(C(=O)NCc3cccc(C)c3)C2)c(C)n(C)c1C (stereo not drawn) 14.2%
Cc1ccc(C)c(N2CCN(C(=O)Cn3ncc4c(=O)oc5ccc(C)cc5c43)CC2)c1 -7.32%
CCOC(=O)c1cnc2c(C)cc(Cl)cc2c1NCCc1ccc(OC)c(OC)c1 2.98%
Clc1cccc(-n2ncc3c(NCCc4ccccc4)ncnc32)c1 2.94%
C#CCOc1ccc(C2CC(=O)Nc3c2c(C)nn3-c2nc(C)cc(C)n2)cc1 (stereo not drawn) 10.7%
CC(=O)OCC(=O)[C@@]1(O)CCC2C3CCC4=CC(=O)CC[C@]4(C)C3C(=O)C[C@]21C (stereo partly drawn) -10.5%
CCc1ccccc1N1CC(c2nc3ccccc3n2CCCCOc2ccccc2)CC1=O (stereo not drawn) 13.5%
COc1ccccc1CNC(=O)Cn1nc(C)c2nn(-c3ccc(Cl)cc3)c(C)c2c1=O 3.2%
CCOCCCNC(=O)c1c(NC(=O)Cc2coc3ccc(C)cc23)sc2c1CCC2 8.22%

Potency, active:
CCN(CCCNC(=O)c1ccc2c(c1)NC(=O)CN2C)c1cccc(C)c1 79.4 µM
C=C(C(C)=O)C(O)c1ccc([N+](=O)[O-])cc1 (stereo not drawn) 50.1 µM
Nc1ccc2nc3c(=O)[nH]c(=S)[nH]c3nc2c1 79.4 µM
Cc1ccc(CS(=O)(=O)c2ncc(Cl)c(C(=O)Nc3nnc(C)s3)n2)cc1 25.1 µM
CC(=O)N(c1ccc2oc(=O)sc2c1)S(=O)(=O)c1ccc(C)cc1 70.8 µM
CC1=C/C(=N\OS(=O)(=O)c2ccccc2)C=CC1=O 31.6 µM
O=[N+]([O-])/C=C/c1ccc2c(ccn2Cc2ccccc2)c1 6.31 µM
CCOc1ccc(N(CC(=O)OC)S(=O)(=O)c2c(C)noc2C)cc1 89.1 µM
COCCNC(=O)Nc1ccc2nc(-c3ccco3)c(-c3ccco3)nc2c1 79.4 µM
CC(Sc1nnnn1C1CCCCC1)C(=O)O (stereo not drawn) 79.4 µM
CCOC(=O)C1Sc2[nH]c(=O)sc2C(c2ccc(Cl)cc2)C1C(=O)OCC (stereo not drawn) 79.4 µM
CCCCC(=O)NCc1ccc(F)cc1 3.16 µM
O=c1[nH]c(/C=C\c2cccc(C(F)(F)F)c2)nc(O)c1[N+](=O)[O-] 44.7 µM
O=C1C=CC(=O)N1c1ccc(N2CCCCC2)cc1 17.8 µM
O=C(c1cccnc1)N(c1cc2sc(=O)oc2c2ccccc12)S(=O)(=O)c1ccccc1 25.1 µM
COc1cccc(NCCC(=O)c2cccc([N+](=O)[O-])c2)c1 79.4 µM
CN(C)C(=S)N=c1ssc(=S)n1Cc1ccco1 44.7 µM
COc1ccc2c(c1)C(=C(C#N)C#N)C(=O)N2CCc1ccccc1 50.1 µM
CC1CCN(C(=S)c2ccc(-c3ccc(Cl)cc3Cl)o2)CC1 79.4 µM
Cc1ccc(-c2nc(=N)sn2Cc2ccccc2)cc1 17.8 µM

Source: PubChem BioAssay AID504847 (National Center for Advancing Translational Sciences (NCATS), 2011)
